This is part of a sample that, as a whole, favours compounds with a hit. Of some 79,000 tested, about 15% had one in any assay. Values without a mark were called inactive. Active and inactive are the calls of the source. Cut-off read from the data, not from the text of the source: active = growth inhibition above about 70%; inactive = the rest.
Experiment: NCI Yeast Anticancer Drug Screen. Data for the cln2 rad14 strain (AID 165);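 note: 0% = growth equal to vehicle treated cultures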
Conditions: S. cerevisiae cln2 rad14 strain, hits give high values
Experimental: Growth inhibition of yeast strains with defined genetic alterations is measured as a screen for potential anti-cancer activity. Selected strains with alterations in DNA damage repair or cell cycle control were exposed to compounds and growth inhibition was measured relative to vehicle treated controls. The strain used in this assay is cln2 rad14

[1] = at 5.0 µM (retest, dose inferred, filed as 0.5)
[2] = at 50.0 µM (retest, dose inferred, filed as 5.0)

Structure (SMILES)	growth inhibition [1]	growth inhibition [2]	growth inhibition (at 50.0 µM)
C=CC(=O)N1C/C(=C\c2ccc([N+](=O)[O-])cc2)C(=O)/C(=C/c2ccc([N+](=O)[O-])cc2)C1	26%	96% (active)	88% (active)
[Cl][Pt+2][Cl].[NH-]CC1(C[NH-])CCCC1	7%	30%	-3.1%
O=[N+]([O-])c1cc(Cl)cc(C(c2cc(Cl)cc([N+](=O)[O-])c2O)C(Cl)(Cl)Cl)c1O	36%	96% (active)	97% (active)
O=C1CN(CCN2CCOCC2)CC(=O)N2CCCCN12	-8%	2%	11.6%
O=c1c(Cl)nsnc1Cl	99% (active)	100% (active)	98% (active)
Cc1n[n+]([O-])c(C)cc1[N+](=O)[O-]	-5%	42%	76.5% (active)
COc1ccc(/C=C/c2cc(OC)c(OC)c(OC)c2)cc1O[Si](C)(C)C(C)(C)C	1%	-4%	53.2%
O=C(Nc1ccc(C2=NCCN2)cc1)c1cc(C(=O)Nc2ccc(C3=NCCN3)cc2)cc(C(=O)Nc2ccc(C3=NCCN3)cc2)c1	13%	62%	90.1% (active)
CN1C/C(=C\c2ccccc2)C(=O)C(c2ccccc2)C1 (configuration not stated)	1%	94% (active)	-20.6%
O/N=C1\c2ccccc2-c2ccc(Cl)cc21	-4%	27%	41.4%
S=P([S][Sn]([S]P(=S)(c1ccccc1)c1ccccc1)([c]1ccccc1)[c]1ccccc1)(c1ccccc1)c1ccccc1	25%	48%	89.9% (active)
[O-][n+]1c(-c2ccccc2)c(Cl)c(-c2ccccc2)n1O	0%	53%	92.7% (active)
Cc1nc(-c2ccccc2)nc2c1nc(C(C)C)n2Nc1ccccc1	-9%	33%	64.8%
CN1C(OCc2ccccc2)c2c(ccc3c2OCO3)C2C=Cc3cc4c(cc3C21)OCO4 (configuration not stated)	89% (active)	98% (active)	92.7% (active)
